Screening results from PubChem BioAssay.
697 NFkB inh = lowers PMA/ionomycin-induced NF-kB signal in 697 B cells. 697 B-cell NF-kB luciferase reporter, 16 h. 330,000 tested, 0.33% active. inhibition, % at 4 µM. AID 435022; in the data active = inhibition above about 35%
Jurkat NFkB inh = inhibitors of the PMA/ionomycin-induced NF-kB reporter in Jurkat cells | PMA/ionomycin-induced NF-kB luciferase reporter, luminescence | AID 435003 | 330,000 tested, 0.53% active | inhibition, % at 4 µM; in the data active = inhibition above about 50%
Shn3 3UTR inh = reduces Shn3 3'UTR luciferase signal in osteoblasts; 360,000 tested, 0.52% active; Clone20 osteoblast Shn3 3'UTR firefly luciferase, 24 h; inhibition, % at 12.5 µM; AID 588674;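 active = mean inhibition of at least 75% with every replicate also reaching 75%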;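 note: 0% = median of neutral control wells and 100% = pilot-screen positive control compound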
Gli-Sufu antag = Gli-Sufu pathway antagonism | Sufu-KO-LIGHT fibroblasts, Gli luciferase reporter luminescence | inhibition, % at 5 µM | 340,000 tested, 0.74% active | AID 588413;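 active = inhibition above about 55%, limit read from the data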;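 note: 0% = DMSO-treated cells and 100% = wells with medium but no cells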
MITF TRPM1 inh = MITF TRPM1 promoter inhibition in SK-MEL-5 cells; SK-MEL-5 TRPM1 promoter luciferase, 24 h; inhibition, % at 12.5 µM; 330,000 tested, 0.83% active;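 active = mean inhibition across replicates of 60% or more, whatever share of single replicates reaches that level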
EBV LMP1 NFkB = Epstein-Barr LMP1 NF-kappaB reporter inhibition. LMP1-induced NF-kappaB luciferase reporter cells, luminescence. 350,000 tested, 0.69% active. inhibition, % at 12.5 µM; in the data active = inhibition above about 41%;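 note: 0% = neutral control wells and 100% = reference inhibitor control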
An asterisk follows results filed as active; ? = inconclusive; nt = not tested or not shown. This is a sample that favours compounds with a hit; in the whole collection about 2.3% have one here.

SMILES	697 NFkB inh	Jurkat NFkB inh	Shn3 3UTR inh	Gli-Sufu antag	MITF TRPM1 inh	EBV LMP1 NFkB
CC(C(=O)Nc1ccccc1Br)c1ccc([N+](=O)[O-])cc1 (configuration not stated)	15	-3	-6	4	0	10
O=C1c2cccc3c([N+](=O)[O-])ccc(c23)C(=O)N1c1nccs1	14	-3	54	7	?	49*
CCOC(=O)C1CCN(C(=O)C2CCN(S(=O)(=O)c3cc(Cl)ccc3Cl)CC2)CC1	5	15	15	-3	13	-1
Cc1ccc(C(=O)CSc2nnnn2C(C)C)c(C)c1	-187	-78	22	-22	3	46*
O=C1/C(=C/c2cccnc2)CC/C1=C\c1cccnc1	-66	-21	-16	8	2	-2
Cc1ccc(N(C)C(=O)C2CCCN2S(=O)(=O)c2ccc3c(c2)n(C)c(=O)c(=O)n3C)cc1 (configuration not stated)	-2	0	-11	-4	-3	3
COc1ccc(OC)c(NC(=O)Cn2c(=O)n(CC(=O)NCc3ccco3)c(=O)c3ccccc32)c1	-23	-7	-7	-1	10	-3
CCOC(=O)c1ccc(NC(=O)CSc2nc(N3CCOCC3)nc(N3CCOCC3)n2)cc1	-8	1	16	9	24	66*
CN1CCN(c2cc3c(c4c2[nH]c2ccccc24)C(=O)CC(C)(C)C3)CC1	11	5	-3	10	5	-22
Cc1ccc(NS(=O)(=O)c2cc(C(=O)NCCSc3ccc(C)cc3)ccc2C)cc1	1	8	-6	-1	9	-1
COC1C=CC=C(C)C(=O)NC2=CC(=O)C(N)=C(CC(C)CC(OC)C(O)C(C)C=C(C)C1OC(N)=O)C2=O (configuration not stated)	nt	nt	87*	69*	65*	72*
O=C(N/C(=C/c1ccccc1Cl)C(=O)N1CCOCC1)c1ccccc1	2	6	79	7	-3	67*
COc1ccccc1NS(=O)(=O)c1ccc(C)c(C(=O)NC2CCN(Cc3ccccc3)CC2)c1	-41	24	54	40	17	5
Cc1ccc(S(=O)(=O)N2CCN(c3cccc(C)c3)CC2)cc1	-18	11	10	2	11	0
COc1ccccc1NC(=O)COc1ccc(C(F)(F)F)cc1[N+](=O)[O-]	-2	-4	-9	-19	-10	-7
O=C1C(Nc2ccccc2)=C/C(=N/S(=O)(=O)c2cccs2)c2ccccc21	nt	nt	97*	35	95*	87*
NC1=C(Cl)C(=O)c2ccccc2C1=O	nt	nt	-2	17	95*	2
Cc1sc(NC(=O)c2ccco2)nc1-c1ccc2c(c1)CC(C)N2C(=O)C1CC1 (configuration not stated)	-4	-4	63	-22	16	43*
O=C(Nc1ccc2cn[nH]c2c1)c1c(Cl)cccc1Cl	6	-1	14	-6	-10	0
Cc1cc(C(=O)Nc2c(C)n(C)n(-c3ccccc3)c2=O)c2ccccc2n1	17	10	-10	1	-13	-1
Cc1ccc(Cl)cc1N1CCN(C(=O)C2CCC(=O)N(C3CCCCCC3)C2)CC1 (configuration not stated)	-53	32	86*	38	23	26
CCN(CC)Cc1c(O)ccc2c1O/C(=C\C=C\c1ccccc1)C2=O	-10	-5	95*	0	81*	-83
CN(C)S(=O)(=O)c1ccc(C(=O)Nc2ccc3c(c2)CCC3)cc1	-74	-42	-72	-17	-45	-9
Cn1cnc([N+](=O)[O-])c1S(=O)(=O)Oc1cccc2ccccc12	nt	nt	97*	-8	93*	1
O=C(Nc1cccc(NC(=O)c2cccs2)c1)c1ccc([N+](=O)[O-])o1	6	27	63	1	98*	-57
SMILES	697 NFkB inh	Jurkat NFkB inh	Shn3 3UTR inh	Gli-Sufu antag	MITF TRPM1 inh	EBV LMP1 NFkB
C(=Cc1cnc2ccccc2n1)c1ccc2c(c1)OCO2	nt	nt	86*	nt	nt	80*
O=C(c1ccc(S(=O)(=O)c2ccccc2Cl)c([N+](=O)[O-])c1)N1CCN(Cc2ccccc2)CC1	10	34	83	18	76*	24
Oc1ccccc1C=NNC(=S)Nc1ccc(F)cc1	nt	nt	90*	-8	5	30
COc1cccc(C(=O)Nc2cc(C)on2)c1	nt	nt	-45	nt	nt	-6
CCCC(=O)N(C1CC(C)C(C#N)(C#N)C1(C#N)C#N)N(C)C (configuration not stated)	14	18	97*	-4	83*	28
O=C(Cc1cccc2ccccc12)Nc1nc2ccccc2[nH]1	5	-7	-5	9	7	9
CC(=O)Nc1nc(-c2ccc3c(c2)CC(C)N3C(=O)C2CC2)c(C)s1 (configuration not stated)	4	-12	-108	-12	-7	79*
CN1CCN(CCCNC(=O)c2ccc(/C=C3\Oc4ccccc4N(Cc4ccccc4F)C3=O)cc2)CC1	-29	-21	3	2	34	-6
NC(=S)N/N=C/c1ccccc1	-10	-6	6	9	8	3
COc1ccc(N2N=NN(C(C)C)C2=C(Cl)c2nnnn2-c2ccc(OC)cc2)cc1	nt	nt	-20	-18	37	85*
N=c1n(CC(=O)c2ccc(Br)s2)c2ccccc2n1Cc1ccccc1	-16	14	14	-3	90*	-8
CCN1CCN(c2ccc(NC(=O)c3ccc(F)cc3)cc2Cl)CC1	-13	-47	-55	7	-5	-8
CN(Cc1cccc(F)c1)C(=O)CNS(=O)(=O)c1ccc2ccccc2c1	18	5	3	9	-3	1
O=C(Nc1nc(-c2ccccn2)cs1)c1cccc(-n2cnnn2)c1	-26	16	98*	22	42	30
CC(C)CNC(=O)C1(C)CCCN1C(=O)c1ccc2c(c1)CCO2 (configuration not stated)	nt	nt	-3	nt	nt	nt
NC(=O)CSc1nnc(-c2ccc(S(=O)(=O)N3CCOCC3)cc2)n1CC1CCCO1 (configuration not stated)	13	12	13	1	-1	2
CCOc1cccc(C(=O)Nc2cccc(-c3nnc(-c4ccc(C)cc4)o3)c2)c1	-24	15	-11	-17	82*	-54
CN(C)S(=O)(=O)c1ccc(C(=O)Nc2nnc(SCC(=O)N3CCOCC3)s2)cc1	nt	nt	-1	nt	nt	17
Cn1nnnc1Sc1ncnc2scc(-c3ccc(C#N)cc3)c12	-246	-9	80	36	92*	57*
CCOc1cccc2sc(NC(=O)CCS(=O)(=O)c3ccccc3)nc12	-2	12	12	4	13	9
N#Cc1c(N)nc(SCc2ccccc2)c(C#N)c1-c1ccco1	-6	3	-5	32	3	23
CC(NC(=O)CN(C)CC(=O)Nc1ccccc1Br)c1ccccc1 (configuration not stated)	15	-4	5	-3	-5	-4
